The results in this text go back to PubChem BioAssay AID1839 (Johns Hopkins Ion Channel Center, 2009).

The whole screen tested about 2,400 compounds, of which about 220 (9.2%) were called active. The full list was thinned out, with actives kept by preference. Values without a mark were called inactive.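 How the source made its calls: active means signal change above the mean of dofetilide-free buffer controls plus 3 SD, so a positive margin; inactive means the rest.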

The nature of the test: nonspecific flux effects in parental CHO-K1, confirmation, counter-screen for hERG block protection project, cell-based, CHO-K1 parental line, FluxOR thallium flux (AID 1839).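 Further: compounds applied alone with no dofetilide to cells lacking hERG.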 The settings on record: CHO-K1 parental cells, FluxOR thallium flux fluorescence; at 10 µM.
As for `COCCCn1c(=S)[nH]c2c(sc3ccccc32)c1=O`, the signal change vs control minus 3*SD hit threshold (margin above threshold, higher = more increase) is -36.9%.
Take `CCc1ccc(NC(=S)NC(=O)c2c(-c3ccccc3Cl)noc2C)cc1`: the signal change vs control minus 3*SD hit threshold (margin above threshold, higher = more increase) is -32.8%.
Regarding `CN(C(=S)NC(=O)c1ccccc1)C1CCCCC1`, the signal change vs control minus 3*SD hit threshold (margin above threshold, higher = more increase) is -23.6%.
Consider `CCCCCn1c(=S)[nH]c2ncccc2c1=O`, for which the signal change vs control minus 3*SD hit threshold (margin above threshold, higher = more increase) was -0.3%.
For `CCN(CC)C(=S)NC(=O)c1ccc(F)cc1`, the signal change vs control minus 3*SD hit threshold (margin above threshold, higher = more increase) is -15.9%.
In the case of `CCOc1ccc(-c2c(=O)n(O)c3ccccc3[n+]2[O-])cc1`, the signal change vs control minus 3*SD hit threshold (margin above threshold, higher = more increase) was 19.7% (active).
Under `C=CCN(CC=C)C(=S)NC(=O)c1ccc([N+](=O)[O-])cc1` stands -16.4%.
Regarding `Cc1ccc(/C=N/NC(=O)c2cc3ccccc3cc2O)o1`, the signal change vs control minus 3*SD hit threshold (margin above threshold, higher = more increase) is 18.2% (active).
As for `CC(NC(=S)NC1CCCCC1)c1ccccc1` (stereo unspecified), the figure is -19.6%; as for `O=C(NCCCN1CCCC1=O)c1ccc(OC(F)(F)F)cc1`, -32.6%; as for `CCCCOc1ccc(-c2c(C#N)c(N)[nH]c(=S)c2C#N)cc1`, -44.5%.
As for `CCOC(=O)N/N=C/C=C/c1ccccc1[N+](=O)[O-]`, the signal change vs control minus 3*SD hit threshold (margin above threshold, higher = more increase) was -14.5%.
Under `O=C(c1cccs1)N1CCN(C23CC4CC(CC(C4)C2)C3)CC1` stands -34.9%; under `CC(C)OC(=O)c1c(NS(=O)(=O)c2ccccc2)sc2c1CCCC2`, -18.4%; under `COCc1cc(C)nc(OCC(=O)N/N=C/c2ccc(-c3cc([N+](=O)[O-])ccc3Cl)o2)c1C#N`, -29.8%.
Consider `O=[N+]([O-])c1ccc(Nc2ccc(Cl)cc2)nc1`, for which the signal change vs control minus 3*SD hit threshold (margin above threshold, higher = more increase) was -22%.
Regarding `O=c1c2cccnc2[nH]c(=S)n1CCC1=CCCCC1`, the signal change vs control minus 3*SD hit threshold (margin above threshold, higher = more increase) was 14.4% (active).
On to `COc1cc(C2NC(=O)NC(O)(C(F)(F)F)C2C(C)=O)cc(OC)c1OC` (stereo unspecified), for which the signal change vs control minus 3*SD hit threshold (margin above threshold, higher = more increase) is -34.1%.
On to `Cc1cccc(NC(=S)NC(=O)c2ccc(Br)o2)c1`, for which the signal change vs control minus 3*SD hit threshold (margin above threshold, higher = more increase) was 9.1% (active).
Regarding `COc1ccc(NC(=O)C(=O)NNC(=O)c2cccs2)c(OC)c1`, the signal change vs control minus 3*SD hit threshold (margin above threshold, higher = more increase) is -7.2%.
`COC(=O)c1c(NC(=O)CN2CCOCC2)sc2c1CCC(C)C2` (stereo unspecified): the signal change vs control minus 3*SD hit threshold (margin above threshold, higher = more increase) was -31.2%.
